Residual activity data for seven compounds are collected here from ChEMBL document CHEMBL2218924, “A broad activity screen in support of a chemogenomic map for kinase signalling research and drug discovery” (Biochem J, 2013).

Assay [1] concerns the target T1, Serine/threonine-protein kinase BRSK1 (Homo sapiens) (UniProt Q8TDC3).
T1 sequence (whole entry): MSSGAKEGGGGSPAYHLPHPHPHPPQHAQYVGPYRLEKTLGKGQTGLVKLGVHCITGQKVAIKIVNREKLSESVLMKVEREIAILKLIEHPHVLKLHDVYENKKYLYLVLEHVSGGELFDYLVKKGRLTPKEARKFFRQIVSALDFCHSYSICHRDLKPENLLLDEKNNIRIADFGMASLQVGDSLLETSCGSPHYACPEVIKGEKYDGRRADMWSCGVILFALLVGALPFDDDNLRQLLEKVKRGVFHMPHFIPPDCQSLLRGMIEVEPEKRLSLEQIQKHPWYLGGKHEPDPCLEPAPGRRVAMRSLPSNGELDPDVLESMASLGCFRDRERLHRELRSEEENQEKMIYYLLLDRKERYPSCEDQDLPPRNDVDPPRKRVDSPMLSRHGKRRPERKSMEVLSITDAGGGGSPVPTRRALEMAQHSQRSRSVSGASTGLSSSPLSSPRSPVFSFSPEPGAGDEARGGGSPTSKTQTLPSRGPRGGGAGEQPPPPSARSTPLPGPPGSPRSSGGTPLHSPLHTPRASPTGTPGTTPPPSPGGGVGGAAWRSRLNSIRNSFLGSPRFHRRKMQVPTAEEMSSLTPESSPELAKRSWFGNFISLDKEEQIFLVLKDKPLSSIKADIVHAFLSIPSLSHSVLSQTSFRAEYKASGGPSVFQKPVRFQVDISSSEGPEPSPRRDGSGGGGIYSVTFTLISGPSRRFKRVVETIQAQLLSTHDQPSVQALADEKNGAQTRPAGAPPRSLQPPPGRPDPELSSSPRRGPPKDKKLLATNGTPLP
The following applies: at 1 µM.

Assay [2] concerns the target T1, Serine/threonine-protein kinase BRSK1 (Homo sapiens). The following applies: at 10 µM.
The target in assay [3] is T2, Serine/threonine-protein kinase BRSK2 (Homo sapiens) (UniProt Q8IWQ3).
T2 sequence (whole entry): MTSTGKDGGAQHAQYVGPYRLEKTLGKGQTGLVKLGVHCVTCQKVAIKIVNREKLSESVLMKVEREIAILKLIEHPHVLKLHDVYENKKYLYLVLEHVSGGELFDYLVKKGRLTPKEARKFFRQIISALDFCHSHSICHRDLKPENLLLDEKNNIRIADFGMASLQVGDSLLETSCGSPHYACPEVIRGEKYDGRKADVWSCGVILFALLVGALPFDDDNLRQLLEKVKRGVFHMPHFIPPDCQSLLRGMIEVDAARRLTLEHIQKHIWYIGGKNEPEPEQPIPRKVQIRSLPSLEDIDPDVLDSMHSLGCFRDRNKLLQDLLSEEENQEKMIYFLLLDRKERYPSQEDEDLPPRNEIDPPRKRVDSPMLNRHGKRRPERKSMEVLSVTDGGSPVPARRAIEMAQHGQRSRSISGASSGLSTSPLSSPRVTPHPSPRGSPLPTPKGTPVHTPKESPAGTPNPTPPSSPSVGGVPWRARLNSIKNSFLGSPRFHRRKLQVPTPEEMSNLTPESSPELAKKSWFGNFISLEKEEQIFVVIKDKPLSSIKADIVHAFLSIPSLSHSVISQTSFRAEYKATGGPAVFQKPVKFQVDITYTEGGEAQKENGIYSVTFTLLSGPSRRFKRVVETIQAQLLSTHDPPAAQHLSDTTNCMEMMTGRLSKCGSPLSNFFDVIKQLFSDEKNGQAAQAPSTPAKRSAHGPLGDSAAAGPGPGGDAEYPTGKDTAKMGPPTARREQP
The settings on record: at 1 µM.

For assay [4], the target named is T2, Serine/threonine-protein kinase BRSK2 (Homo sapiens). The settings on record: at 10 µM.
The target of assay [5] is T3, Cyclin-dependent kinase 1/cyclin B1 (Homo sapiens) (UniProt P06493+P14635). The following applies: at 1 µM.
T3 sequence (P06493 whole entry, looked up): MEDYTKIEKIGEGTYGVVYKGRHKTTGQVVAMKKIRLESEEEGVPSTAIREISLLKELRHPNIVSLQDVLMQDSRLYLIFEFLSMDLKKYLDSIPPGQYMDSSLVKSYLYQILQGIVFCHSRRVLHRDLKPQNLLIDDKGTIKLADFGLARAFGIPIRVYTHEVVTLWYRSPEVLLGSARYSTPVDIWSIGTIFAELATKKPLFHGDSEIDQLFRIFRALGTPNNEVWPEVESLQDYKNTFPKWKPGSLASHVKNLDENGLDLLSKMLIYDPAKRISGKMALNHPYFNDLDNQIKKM
T3 sequence (P14635 whole entry, looked up): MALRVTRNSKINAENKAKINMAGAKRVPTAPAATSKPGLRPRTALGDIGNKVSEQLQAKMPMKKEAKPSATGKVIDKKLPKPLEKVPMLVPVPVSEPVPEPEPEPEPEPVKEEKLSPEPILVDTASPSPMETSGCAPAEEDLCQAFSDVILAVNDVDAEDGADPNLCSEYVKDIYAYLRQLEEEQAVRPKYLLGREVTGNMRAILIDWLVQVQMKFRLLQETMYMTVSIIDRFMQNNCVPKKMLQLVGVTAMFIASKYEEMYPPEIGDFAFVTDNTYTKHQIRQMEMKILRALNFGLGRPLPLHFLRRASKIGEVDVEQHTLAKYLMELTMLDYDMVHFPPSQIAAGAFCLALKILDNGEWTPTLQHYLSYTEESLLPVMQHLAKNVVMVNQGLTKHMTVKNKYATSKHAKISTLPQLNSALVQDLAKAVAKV
In assay [6] the target is T3, Cyclin-dependent kinase 1/cyclin B1 (Homo sapiens). The settings on record: at 10 µM.
Assay [7] addresses T4, Cyclin-dependent kinase 2/cyclin A (Homo sapiens) (UniProt P24941+P20248+P78396). The settings on record: at 1 µM.
Assay [8] has as its target T4, Cyclin-dependent kinase 2/cyclin A (Homo sapiens). The following applies: at 10 µM.
Assay [9] deals with T5, Cyclin-dependent kinase 2/cyclin E (Homo sapiens) (UniProt P24864+P24941+O96020). The following applies: at 1 µM.
Assay [10] addresses T5, Cyclin-dependent kinase 2/cyclin E (Homo sapiens). The settings on record: at 10 µM.
Assay [11] has as its target T6, CDK3/cyclin E (Homo sapiens) (UniProt P24864+O96020+Q00526). The settings on record: at 1 µM.
The target of assay [12] is T6, CDK3/cyclin E (Homo sapiens). The following applies: at 10 µM.
The target of assay [13] is T7, Cyclin-dependent kinase 5/CDK5 activator 1 (Homo sapiens) (UniProt Q00535+Q15078). The settings on record: at 1 µM.
The target of assay [14] is T7, Cyclin-dependent kinase 5/CDK5 activator 1 (Homo sapiens). The settings on record: at 10 µM.
For assay [15] the target is unchanged. The settings on record: at 1 µM. The source holds these as a separate data set.
For assay [16] the target is unchanged. The following applies: at 10 µM. The source holds these as a separate data set.
The target in assay [17] is T8, CDK6/cyclin D3 (Homo sapiens) (UniProt P30281+Q00534). The following applies: at 1 µM.
The target in assay [18] is T9, Cyclin-dependent kinase 7/ cyclin H (Homo sapiens) (UniProt P51946+P50613). The following applies: at 1 µM.
For assay [19], the target named is T9, Cyclin-dependent kinase 7/ cyclin H (Homo sapiens). The settings on record: at 10 µM.
For assay [20], the target named is T8, CDK6/cyclin D3 (Homo sapiens). The following applies: at 10 µM.

T6 sequence (O96020 whole entry, looked up): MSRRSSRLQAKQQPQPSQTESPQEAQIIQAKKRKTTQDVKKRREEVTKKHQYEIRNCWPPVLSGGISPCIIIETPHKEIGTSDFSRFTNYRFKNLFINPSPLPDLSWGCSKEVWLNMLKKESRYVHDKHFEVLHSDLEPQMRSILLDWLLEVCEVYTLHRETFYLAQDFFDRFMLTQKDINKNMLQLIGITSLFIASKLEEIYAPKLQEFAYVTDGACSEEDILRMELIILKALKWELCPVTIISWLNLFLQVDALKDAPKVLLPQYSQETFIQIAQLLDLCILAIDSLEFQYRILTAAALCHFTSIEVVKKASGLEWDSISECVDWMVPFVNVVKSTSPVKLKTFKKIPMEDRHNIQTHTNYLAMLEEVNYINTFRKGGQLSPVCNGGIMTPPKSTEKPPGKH
T6 sequence (P24864 whole entry, looked up): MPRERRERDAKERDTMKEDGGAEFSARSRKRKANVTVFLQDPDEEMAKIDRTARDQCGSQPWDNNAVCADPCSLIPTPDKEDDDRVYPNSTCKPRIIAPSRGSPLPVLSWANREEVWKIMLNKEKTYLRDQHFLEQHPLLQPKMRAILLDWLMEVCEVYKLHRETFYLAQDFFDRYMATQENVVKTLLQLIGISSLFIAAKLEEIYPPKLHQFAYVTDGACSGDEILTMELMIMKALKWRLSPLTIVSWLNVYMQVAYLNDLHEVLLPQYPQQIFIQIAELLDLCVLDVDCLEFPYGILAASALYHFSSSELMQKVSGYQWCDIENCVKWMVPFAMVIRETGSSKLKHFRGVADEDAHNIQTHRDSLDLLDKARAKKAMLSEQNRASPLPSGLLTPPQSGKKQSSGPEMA
T6 sequence (Q00526 whole entry, looked up): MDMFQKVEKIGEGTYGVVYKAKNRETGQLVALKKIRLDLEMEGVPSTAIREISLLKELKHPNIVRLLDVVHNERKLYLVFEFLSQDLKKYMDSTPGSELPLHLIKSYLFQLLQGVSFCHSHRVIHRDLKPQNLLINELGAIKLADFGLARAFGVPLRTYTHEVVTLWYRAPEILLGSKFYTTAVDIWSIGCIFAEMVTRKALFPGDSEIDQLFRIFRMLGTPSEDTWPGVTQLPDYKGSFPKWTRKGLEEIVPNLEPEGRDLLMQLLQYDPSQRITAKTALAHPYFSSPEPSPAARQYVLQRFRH

For `O=c1c2ccccc2[nH]c(=S)n1CCN1CCC(=C(c2ccc(F)cc2)c2ccc(F)cc2)CC1`, the residual activity in assay [1] was determined as 63%; in assay [2], 78%; in assay [3] it was 96%; in assay [4], 72%; in [5], 114%; in [6], 104%. Further, the residual activity in assay [7] was 143%; in assay [8], 80%; in assay [9] it was 99%; in assay [10] it was 88%; in [11], 114%; in assay [12], 86%. In addition, the residual activity in [13] was found to be 97%; in assay [14], 89%; in assay [15], 108%; in assay [16], 97%; in assay [17], 99%; in assay [18], 88%. Moreover, the residual activity in assay [19] is 95%.

In the case of `COc1cc2ncnc(Nc3ccc(NC(=O)c4ccccc4)cc3)c2cc1OC`, the residual activity in assay [1] is 67%; in assay [2], 63%; in assay [4] it was 99%; in assay [6], 101%; in assay [7] it was 144%; in [8], 93%. The residual activity in assay [9] was determined as 104%; in assay [10], 104%; in assay [11], 107%; in [12], 97%; in assay [13], 105%; in [14] it was 99%. Further, the residual activity in assay [15] came out at 101%; in [16], 101%; in assay [17] it was 111%; in assay [20], 102%; in assay [18], 97%; in [19], 102%.

`Cc1cncc2cccc(S(=O)(=O)N3CCCN(C(=O)CN)C[C@H]3C)c12`: the residual activity amounted to 57% in assay [1]; 66% in assay [2]; 89% in assay [3]; 33% in [4]; 97% in [9]; 93% in assay [10]. Further, the residual activity in assay [11] amounted to 92%; in assay [12], 73%; in assay [13] it was 89%; in assay [14] it was 80%; in [15] it was 80%; in assay [16], 92%. The residual activity was determined as 93% in assay [17], 84% in [20], 78% in [18] and 89% in assay [19].

For `COc1cccc(-c2cc(=O)c3ccccc3o2)c1N`, the residual activity is 101% in assay [1]; 103% in assay [2]; 123% in [3]; 98% in [4]; 99% in assay [5]; 99% in assay [6]. Besides, the residual activity in assay [7] is 93%; in assay [8], 10%; in assay [9], 96%; in assay [10] it was 85%; in [11], 90%; in assay [12], 84%. The residual activity in assay [13] was determined as 102%; in assay [14], 99%; in assay [15], 112%; in [16] it was 89%; in assay [17] it was 102%; in [20] it was 100%. The residual activity in assay [18] is 103%; in [19] it was 89%.

With `Cc1cc2ncc(-c3ccccc3)nc2cc1C`, the residual activity in assay [3] was 103%; in assay [4], 97%; in assay [5], 104%; in assay [6] it was 103%; in assay [7], 135%; in [8], 82%. Also, the residual activity in assay [9] was determined as 100%; in assay [10], 104%; in [11], 96%; in assay [12], 90%; in assay [13], 102%; in [14] it was 94%. The residual activity was found to be 93% in [15]; 110% in assay [16]; 107% in assay [17]; 88% in [20]; 102% in [18]; 97% in assay [19].

Turning to `CNc1cc2c(Nc3cccc(Br)c3)ncnc2cn1`, the residual activity in assay [1] is 34%; in assay [2] it was 8%; in assay [4] it was 26%; in assay [5] it was 111%; in assay [6] it was 99%; in assay [7], 123%. Besides, the residual activity is 94% in [8]; 105% in assay [9]; 107% in assay [10]; 88% in [11]; 83% in assay [12]; 98% in assay [13]. Besides, the residual activity in assay [14] was determined as 110%; in assay [15], 79%; in assay [16], 89%; in assay [17] it was 94%; in assay [20], 81%; in assay [18] it was 87%. The residual activity in assay [19] stood at 74%.

As for `Cn1cc(/C=C2\C(=O)Nc3ccc(S(N)(=O)=O)cc32)c2ccccc21`, the residual activity worked out at 23% in [1]; 3% in assay [2]; 36% in assay [3]; 19% in [4]; 34% in [5]; 39% in [6]. In addition, the residual activity in assay [7] stood at 68%; in assay [8], 46%; in assay [9] it was 67%; in assay [10], 52%; in assay [11] it was 69%; in assay [12], 34%. In addition, the residual activity was determined as 42% in assay [13]; 17% in assay [14]; 33% in assay [15]; 34% in assay [16]; 93% in assay [17]; 56% in assay [20]. The residual activity came out at 13% in assay [18] and 4% in assay [19].
